Molecules are shown by their SMILES. The campaign covered roughly 350,000 compounds. About 2,100 (0.6%) were called active. Only a selection was taken, and actives are over-represented in it overall. Unmarked numbers belong to inactive results.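 The calls were made as follows: active = inhibition of the ligand-induced calcium signal above about 50% at the single tested concentration (limit read from the data); inactive = the rest.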

For orientation: inhibition means the drop in the measured response relative to a control, in per cent.

The nature of the experiment: blockers of CRF-evoked CRF-R2/CRF-BP calcium response – cell-based, HEK293, calcium dye fluorescence, uHTS, primary screen (AID 588475). As to conditions: CRF-induced calcium fluorescence, at 11.8 µM, hits give high values.
For `CCS(=O)(=O)C1=NSC2=NC(=O)/C(=C\c3cc(C)n(-c4cccc(OC)c4)c3C)C(=N)N21`, the inhibition is 81.8% (active).
Turning to `Cc1ccc(OCC(=O)Nc2ccccc2C(=O)NC2CC2)cc1C`, the inhibition was 0.16%.
For the compound `O=C(/C(=N\O)n1cncn1)c1ccc(Br)cc1Br`, the inhibition was 14.7%.
As to `COC(C[C@@H](O)C[C@H](O)[C@H](C)OCc1ccccc1)OC`, the inhibition was 10.3%.
To `CN(C(=O)c1cccc(NC(=O)Cc2ccc([N+](=O)[O-])cc2)c1)C1CCC1` belongs 10.4%.
As to `COC(=O)c1ccc(Cc2ccccc2)o1`, the inhibition was 53% (active).
In the case of `COc1ccc(CC(NC(C)=O)C(=O)NC2CCN(C(=O)c3ccc(Cl)cc3)CC2)cc1` (configuration not stated), the inhibition is 13.1%.
With `COc1cccc(OC)c1C(=O)N1CCN(Cc2cccnc2)CC1` the figure was 56.1% (active).
On to `CCNC(=O)NNC(=O)C1CC(c2cccs2)=NO1` (configuration not stated), for which the inhibition is 0.63%.
To `CC(Nc1ccc([N+](=O)[O-])cc1[N+](=O)[O-])c1ccccc1` (configuration not stated) belongs 61.4% (active).
With `Cn1cc(S(=O)(=O)N2CCN(c3ccc(F)cc3)CC2)c(=O)n(C)c1=O`, the inhibition was -4.51%.
To `Cc1ccc(S(=O)(=O)NNC(=S)NC(C)(C)C)cc1` belongs 0.02%; to `Cc1ccc(C)c(NC(=O)C(OC(=O)c2ccc(C)s2)c2ccccc2)c1` (configuration not stated), -6.3%.
To `O=C(COC(=O)c1ccc(N2CCCC2=O)cc1)c1ccc(OC(F)F)cc1` belongs 4.33%; to `COc1cccc(CNC(=O)CCC2CCCN(C(=O)c3ccoc3C)C2)c1` (configuration not stated), -2.45%; to `CN(C)c1ccc(/C=C2\NC(=S)N(Cc3ccccc3)C2=O)cc1`, -149%.
Turning to `O=C(NNC(=S)NC1CC2CCC1C2)c1ccc(Cl)cc1` (configuration not stated), the inhibition is -9.96%.
On to `CN(CC(=O)Nc1cccc(F)c1)C(=O)CC1CCCC1`, for which the inhibition is -9.75%.
With `Cc1ccc(SC(CC(=O)c2ccc(C(C)(C)C)cc2)C(=O)O)cc1` (configuration not stated) the figure was -15.1%; with `O=C(CN(c1cccc(Cl)c1)S(=O)(=O)c1ccccc1)NN=C1CCCC1`, -7.21%.
To `O=C(CSC1=Nc2ccccc2C2=NC(c3ccccc3)C(=O)N12)NCC1CCCO1` (configuration not stated) belongs 10.2%; to `O=C(CCCn1c(=O)c2sccc2n(CC(=O)NCC2CCCO2)c1=O)NCc1ccco1` (configuration not stated), -17.3%; to `CCOC(=O)Cn1c2c(c(-c3ccccc3OC)cc1=O)CCCC2`, 57.5% (active).
To `Cc1ccc(C)c(S(=O)(=O)N2CC(=O)Nc3ccccc32)c1` belongs -4.23%.
For `COc1ccc(S(=O)(=O)N2CCOCC2)cc1NC(=O)COc1ccccc1`, the inhibition was 12.8%.
As to `COC(=O)Nc1ncc(CN2C(=O)c3ccccc3C2=O)s1`, the inhibition is -1.89%.
To `Cc1ccccc1C(CC(=O)c1cccs1)C(C#N)C#N` (configuration not stated) belongs -24.6%; to `CCOc1cc(/C=C(/C#N)c2ccc(Cl)cc2)cc(Cl)c1OCC(=O)O`, 57.4% (active).
For the compound `CC(C)C(NS(=O)(=O)c1cccs1)C(=O)Nc1nc(C(C)(C)C)cs1` (configuration not stated), the inhibition is 7.44%.
With `O=C(O)CC/C(=C\c1cc2c(cc1Br)OCO2)c1nc2ccccc2s1` the figure was 8.13%; with `NC(N)=N/N=C/c1ccc(OCc2ccc(Cl)cc2Cl)cc1`, -68.7%.
Regarding `O=C(OCC(=O)N1CCc2ccccc21)c1ccc([N+](=O)[O-])cc1`, the inhibition was -3.17%.
With `Cc1ccc(NS(=O)(=O)c2cccs2)cc1S(=O)(=O)N1CCCCCC1` the figure was 122% (active).
With `COC(=O)c1ccc(COc2ccc(C#N)cc2)o1` the figure was 10.2%; with `COc1ccc(CCNC2=C(Cl)C(=O)N(Cc3ccccc3)C2=O)cc1OC`, 54% (active); with `Cc1cnc(C(=O)N2CCCC(N3CCN(c4ccccc4F)CC3)C2)cn1` (configuration not stated), 14.5%.
With `Cc1ccc(S(=O)(=O)c2c[nH]c3ccc(C)cc3c2=O)cc1` the figure was -6.79%; with `COc1cccc(CNC(=O)CCC2CCCN(C(=O)c3ccc(F)c(Cl)c3)C2)c1` (configuration not stated), 6.37%; with `O=S(=O)(Nc1ccccc1N1CCOCC1)c1ccc(Cl)s1`, -0.68%.
On to `CC(C)(C)c1ccc(/C=C2\SC(=O)N=C2N)cc1`, for which the inhibition was 9.93%.
To `COc1cc(C)nc(N2CCCC(C(=O)NCC(C)C)C2)n1` (configuration not stated) belongs -9.18%; to `O=[N+]([O-])c1ccc(NS(=O)(=O)c2ccccc2)c(Cl)c1`, 55.9% (active).
To `O=C(CCOc1ccccc1)NCc1ccccc1` belongs 2.03%.
With `O=C(CN1C(=O)CC(c2ccccc2)=Nc2ccccc21)NC1CCCCC1` the figure was 3.75%.
With `Cc1cc(C)c(C#N)c(SCS(=O)c2ccc(C(C)(C)C)cc2)n1` (configuration not stated), the inhibition is 1.43%.
Turning to `O=C(CCNC(=O)Cn1ccc2ccccc2c1=O)NCCC1=CCCCC1`, the inhibition was -1.26%.
For the compound `Cc1onc(-c2c(F)cccc2Cl)c1C(=O)N(C)CC(=O)Nc1cccc(F)c1`, the inhibition is 5.08%.
For `COC(=O)c1ccc(NC(=O)c2ccccc2NS(=O)(=O)c2ccccc2)cc1`, the inhibition is 61% (active).
With `Cc1nn(C(=O)c2ccoc2C)c(N)c1-c1ccccc1` the figure was 4.6%; with `O=C(NC1CC1)C1CCCN(C(=O)NC2CCCCC2)C1` (configuration not stated), 1.71%; with `O=C(OC1CCCCC1=O)c1cccc(S(=O)(=O)NCc2ccccc2)c1` (configuration not stated), 12.8%.
Regarding `COc1ccc(/C=C2/CCCc3ccccc3C2=O)cc1`, the inhibition is 4.03%.
Take `Cc1ccc(C)c(NC(=O)COC(=O)CSc2ccccc2)c1`: the inhibition is 6.02%.
With `O=C(Nc1c2c(nn1-c1ccccc1)CS(=O)(=O)C2)C1CCCC1` the figure was 7.96%; with `FC(F)(F)Oc1ccc(NC(=S)NCc2ccccc2)cc1`, 44.6%; with `CC1CC(C)CN(C(=O)CCNC(=O)Cn2cnc3ccccc3c2=O)C1` (configuration not stated), -2.21%.
As for `Cc1cc(OCCCC(=O)Nc2cc(S(=O)(=O)N3CCOCC3)ccc2N2CCOCC2)ccc1Cl`, the inhibition is 62.5% (active).
To `COc1ccc(C)cc1NC(=O)CSc1ccc(Cl)cc1` belongs 5.69%; to `Cc1cc(=O)oc2c(C(=O)c3ccccc3)c(OCC(N)=O)ccc12`, 21.9%.
To `COc1ccccc1C(=O)Nc1ccccc1C(=O)Nc1ccccc1` belongs 6.12%; to `O=C(O)C1=C(C(=O)O)C2CCC1C2`, 17.1%; to `O=C(CCC(=O)OCC(F)(F)C(F)F)NCc1ccccc1`, 108% (active).
To `COc1ccc([N+](=O)[O-])cc1N(CC(O)Cn1nnc2ccccc21)S(=O)(=O)c1ccc(C)cc1` (configuration not stated) belongs 67.3% (active).
As to `COc1ccccc1N(C)C(=O)c1cc(S(=O)(=O)N2CCc3ccccc32)cn1C`, the inhibition is -4.87%.
On to `CCCCOC(=O)c1ccc(NC(c2ccc(C)cc2)P(=O)(OC)OC)cc1` (configuration not stated), for which the inhibition is 102% (active).
As to `O=C(Nc1ccc(S(=O)(=O)Nc2ccccn2)cc1)c1ccccc1`, the inhibition was -0.79%.
Consider `Cc1ccc(OCc2nnc(NC(=O)OCC(C)C)s2)cc1`, for which the inhibition is -2.73%.
To `CN(Cc1ccc(CNC[C@H]2O[C@@H](n3cnc4c(N)ncnc43)[C@H](O)[C@@H]2O)o1)S(C)(=O)=O` belongs 15.6%; to `CCS(=O)(=O)C1=NSC2=NC(=O)/C(=C\c3ccc(OS(=O)(=O)c4ccccc4)cc3)C(=N)N21`, 0.32%; to `Cc1ccc(-n2cc3ccc([N+](=O)[O-])cc3n2)cc1`, -2.01%.
With `O=C(CNCc1ccc(F)cc1)Nc1ccccc1-c1ccccc1` the figure was -15%; with `CCN(CC)C(=O)CSc1ncnc2c1cnn2-c1ccccc1`, 55.8% (active); with `Cc1cccc(N2CCN(C(=O)c3cnn4c(C(F)F)cc(-c5ccccc5)nc34)CC2)c1C`, -11.8%.
With `O=C(CN1CCC(NC(=O)Nc2ccccc2)CC1)Nc1cccc([N+](=O)[O-])c1` the figure was 13.2%; with `COc1ccc(-c2ccc(CCC(=O)O)n2NC(=O)c2ccc(C(C)(C)C)cc2)cc1`, 7.59%.
Take `Cc1cc(NC(=O)CN2C(=O)NC(CC(C)C)C2=O)no1` (configuration not stated): the inhibition is 56.2% (active).
Take `O=C(NNS(=O)(=O)c1ccc(F)cc1)c1ccc([N+](=O)[O-])cc1Cl`: the inhibition is 0.78%.
Consider `Cc1nc(C)c2c(c1C(F)(F)F)-c1ccccc1C2(F)F`, for which the inhibition is -1.72%.
To `COCc1[nH]nc2c1C(C1C=CCCC1)C(C#N)=C(N)O2` (configuration not stated) belongs -8.71%; to `C=CCSc1nnc(N2C(=O)C(O)=C(C(=O)c3ccco3)C2c2ccc(F)cc2)s1` (configuration not stated), 17.8%.
With `O=C(NC(=S)Nc1ccccc1N1CCCCC1)c1ccc(F)cc1` the figure was -90.3%; with `CN(C)/C(=N\OC(=O)c1ccccc1)c1nonc1N`, 28.8%.
`CCC(C)N(C(=O)CSc1ncnc2c1cnn2-c1ccccc1)C1CCS(=O)(=O)C1` (configuration not stated): the inhibition is -8.13%.
With `Cc1cc(C)nc(NC2=NCC(=O)N2c2ccc(Cl)cc2)n1` the figure was 10.7%; with `O=C(NC(Nc1nc2ccc([N+](=O)[O-])cc2s1)(C(F)(F)F)C(F)(F)F)c1ccccc1`, 56.4% (active); with `C/C(=N/NC(=O)CSc1ccccn1)c1ccc([N+](=O)[O-])cc1`, 1.41%.
With `COc1cccc(CNC(=O)CCN2C(=S)NC(C)(C)CC2C)c1` (configuration not stated) the figure was 3.81%; with `COc1cc(C2C(C(=O)Nc3ccc(F)cc3)=C(C)Nc3nc(CCCO)nn32)cc(OC)c1OC` (configuration not stated), 5.65%.
As for `S=c1[nH]nc(-c2ccc(Cl)cc2)n1CC1CCCO1` (configuration not stated), the inhibition was 19%.
On to `COc1ccc(-n2nnnc2SCC(=O)c2ccc(OC)c(OC)c2)cc1`, for which the inhibition was 51.1% (active).
To `c1ccc(C(=NNc2nc3ccccc3s2)c2ccccn2)cc1` belongs -36.8%; to `COc1cccc(-n2c(SCC(=O)NC3CCS(=O)(=O)C3)nc3ccccc3c2=O)c1` (configuration not stated), 3.38%.
